# Values joined by “and” are separate entries in the source; they are usually repeats but may differ in a detail not shown here. Equal values may be shown once. Active and inactive are the calls of the source.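 How the source made its calls, unless noted: active means compounds whose cell count with miR-34 switched on is under 0.7 times the count with it off; inactive means the rest.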
# How the values were obtained:
# [1] = viability loss with induced miR-34 in A549 – imaging, A549 dox-inducible miR-34, nuclei and caspase counts, primary screen (AID 1347080); details: A549 miR-34 inducible, Hoechst nuclei count, 48 h
# [2] = compounds altering circadian rhythm period length – cell-based, LOPAC library, luminescence reporter (AID 2774; call rule not given here;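 further: values are relative to mean of DMSO wells on each plate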); details: circadian reporter cells, at 7 µM, actives lie on both sides
# [3] = compounds altering viability of human ES cells (AID 493140; call rule not given here;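 further: cells exposed to compounds for four days before counting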); details: human embryonic stem cell survival screen; stronger effect = higher value
# [4] = tested on: Hepatitis C virus NS3 helicase; test: blockers of NS3h binding to ssDNA – biochemical, fluorescence polarization, LOPAC1280 library, primary screen (AID 687035; in the data active means inhibition above about 37%); details: Purified HCV NS3 helicase, Cy5-dT15 ssDNA binding fluorescence polarization; stronger effect = higher value; concentration not given here
# [5] = compounds altering Cy5-DNA-NS3h complex signal – biochemical, LOPAC1280, artefact control for HCV NS3 helicase inhibitor project (AID 687037; call rule not given here); details: Cy5-DNA-NS3h complex fluorescence interference counterscreen
# [6] = chitosan synthesis blockers in C. neoformans – flow cytometry, Cibacron Brilliant Red staining (AID 1347148; call rule not given here;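 further: compound exposure lasted three days at 37 degrees C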); details: Cryptococcus neoformans chitosan, stronger effect = lower value; at 10 µM unless noted
# [7] = blockers of cellular phospholipid synthesis – cell-based, LOPAC library, screen 4, primary screen (AID 1347384; call rule not given here); details: animal cells, phospholipid biosynthesis inhibition screen; at 10 µM
# [8] = galactose survival enhancers in mitochondrial complex I cybrids – cell-based, galactose medium, ATP luminescence, primary screen (AID 1645843;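 active means z-score of at least 1.8 in each of two replicates, scored against plate mean and spread of sample wells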;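 further: positive z means more ATP and so rescue of galactose-driven cybrid death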); details: complex I mutant cybrid cells, 72 h, stronger effect = higher value
# [9] = stronger effect = lower value, cell number ratio, induced over uninduced
# [10] = measured here: relative caspase fold change +Dox/-Dox
# [11] = measured here: total cells with miR-34 induction, stronger effect = lower value
# [12] = measured here: total cells without miR-34 induction
compound,measurement,setting,value
CCCCC[C@H](O)/C=C/[C@@H]1[C@@H](C/C=C\CCCCOC)[C@@H](O)C[C@H]1O,fold change,[1]; [9],0.815 (inactive)
same,fold change,[1]; [10],1.35
same,cell count,[1]; [11],5300
same,cell count,[1]; [12],6500
CC(C)(C)OC(=O)N1CCC(OCc2nc(-c3ccncc3)no2)CC1,fold change,[1]; [9],1.03 (inactive)
same,fold change,[1]; [10],0.58
same,cell count,[1]; [11],5600
same,cell count,[1]; [12],5430
Cc1nc(COP(=O)(O)O)cc(CN(CCN(CC(=O)O)Cc2cc(COP(=O)(O)O)nc(C)c2O)CC(=O)O)c1O.[Mn],fold change,[1]; [9],1.02 (inactive)
same,fold change,[1]; [10],0.746
same,cell count,[1]; [11],9240
same,cell count,[1]; [12],9050
CCCCCCCCCCCCCCCCCCCCCCCC(=O)NCCS(=O)(=O)O,fold change,[1]; [9],0.987 (inactive)
same,fold change,[1]; [10],0.331
same,cell count,[1]; [11],5520
same,cell count,[1]; [12],5600
CCCCCCCCCCCCCCCCCC(=O)OCC,fold change,[1]; [9],0.95 (inactive)
same,fold change,[1]; [10],2.18
same,cell count,[1]; [11],5760
same,cell count,[1]; [12],6060
CCCCC[C@H](O)/C=C/[C@@H]1[C@H](C/C=C\CCCC(=O)O)[C@H](O)C[C@H]1O,fold change,[1]; [9],0.921 (inactive)
same,fold change,[1]; [10],1.6
same,cell count,[1]; [11],5020
same,cell count,[1]; [12],5450
c1ccc2c(NCCCCCCCNc3c4c(nc5ccccc35)CCCC4)c3c(nc2c1)CCCC3,fold change,[1]; [9],1.06 (inactive)
same,fold change,[1]; [10],0.663
same,cell count,[1]; [11],4480
same,cell count,[1]; [12],4230
COc1ccc2c(c1)c(CC(=O)Nc1cccnc1)c(C)n2C(=O)c1ccc(Cl)cc1,fold change,[1]; [9],0.996 (inactive)
same,fold change,[1]; [10],0.947
same,cell count,[1]; [11],5760
same,cell count,[1]; [12],5780
COc1ccc2c(c1)c(CC(=O)Oc1ccc(-c3cc(=S)ss3)cc1)c(C)n2C(=O)c1ccc(Cl)cc1,fold change,[1]; [9],0.929 (inactive)
same,fold change,[1]; [10],2.02
same,cell count,[1]; [11],5100
same,cell count,[1]; [12],5490
COc1ccc2c(c1)c(CC(=O)SC[C@H](NC(C)=O)C(=O)OCCCCO[N+](=O)[O-])c(C)n2C(=O)c1ccc(Cl)cc1,fold change,[1]; [9],1.08 (inactive)
same,fold change,[1]; [10],0.702
same,cell count,[1]; [11],6270
same,cell count,[1]; [12],5810
CC(C)OC(=O)CCC/C=C\C[C@@H]1[C@@H](/C=C/[C@@H](O)CCc2ccccc2)[C@H](O)C[C@@H]1O,fold change,[1]; [9],0.961 (inactive)
same,fold change,[1]; [10],1.39
same,cell count,[1]; [11],5640
same,cell count,[1]; [12],5870
CCCCCCCOC(=O)Cc1c(C)n(C(=O)c2ccc(Cl)cc2)c2ccc(OC)cc12,fold change,[1]; [9],0.949 (inactive)
same,fold change,[1]; [10],0.801
same,cell count,[1]; [11],6160
same,cell count,[1]; [12],6490
O=P(O)(O)OC1[C@H](OP(=O)(O)O)[C@H](O)C(O)[C@H](O)[C@H]1OP(=O)(O)O (some centres not stated),fold change,[1]; [9],0.94 (inactive)
same,fold change,[1]; [10],1.1
same,cell count,[1]; [11],5720
same,cell count,[1]; [12],6080
CC(C)OC(=O)CCC/C=C\C[C@@H]1[C@@H](/C=C/C(F)(F)COc2ccccc2)[C@H](O)C[C@@H]1O,fold change,[1]; [9],1.05 (inactive)
same,fold change,[1]; [10],0.899
same,cell count,[1]; [11],5900
same,cell count,[1]; [12],5630
C=C1C[C@H](O)[C@H](C/C=C\CCCC(=O)O)[C@H]1/C=C/C(=O)CCCCC,fold change,[1]; [9],1.11 (inactive)
same,fold change,[1]; [10],1.24
same,cell count,[1]; [11],5720
same,cell count,[1]; [12],5160
CC/C=C\C/C=C\C/C=C\C/C=C\C/C=C\C/C=C\CCC(=O)NCCO,fold change,[1]; [9],0.934 (inactive)
same,fold change,[1]; [10],0.411
same,cell count,[1]; [11],5920
same,cell count,[1]; [12],6340
CCCC[C@H](C)C[C@H](O)/C=C/[C@H]1[C@H](O)CC(=O)[C@@H]1CCCC/C=C/C(=O)O,fold change,[1]; [9],0.92 (inactive)
same,fold change,[1]; [10],1.29
same,cell count,[1]; [11],5710
same,cell count,[1]; [12],6200
CCCCCC1OC(O)CC1SC[C@H](NC(C)=O)C(=O)O (some centres not stated),fold change,[1]; [9],0.93 (inactive)
same,fold change,[1]; [10],1.14
same,cell count,[1]; [11],5580
same,cell count,[1]; [12],6010
CCCCC[C@H](O)/C=C/[C@H]1C2CC(CO2)[C@@H]1CCCCCCC(=O)O (some centres not stated),fold change,[1]; [9],0.941 (inactive)
same,fold change,[1]; [10],0.43
same,cell count,[1]; [11],5850
same,cell count,[1]; [12],6210
CCCCC[C@H](O)/C=C/[C@@H]1[C@@H](C/C=C\CCCC(=O)OC)[C@@H](O)C[C@H]1O,fold change,[1]; [9],0.963 (inactive)
same,fold change,[1]; [10],1.19
same,cell count,[1]; [11],5860
same,cell count,[1]; [12],6080
CCCCCCCC(=O)CC[C@@H]1[C@@H](C/C=C\CCCC(=O)O)[C@@H](O)C[C@H]1O,fold change,[1]; [9],0.944 (inactive)
same,fold change,[1]; [10],1.3
same,cell count,[1]; [11],5400
same,cell count,[1]; [12],5720
CCCCC[C@H](O)/C=C/[C@H]1OC(O)C[C@H](O)[C@@H]1CCCCCCC(=O)O (some centres not stated),fold change,[1]; [9],1.03 (inactive)
same,fold change,[1]; [10],1.26
same,cell count,[1]; [11],5640
same,cell count,[1]; [12],5470
C=C(N)N[C@@H](CCC(=O)O)C(=O)O,fold change,[1]; [9],0.873 (inactive)
same,fold change,[1]; [10],0.849
same,cell count,[1]; [11],8430
same,cell count,[1]; [12],9660
CCCCC[C@H](O)/C=C/[C@@H]1[C@H](C/C=C\CCCC(=O)NCCO)[C@@H](O)C[C@H]1O,fold change,[1]; [9],1.11 (inactive)
same,fold change,[1]; [10],0.881
same,cell count,[1]; [11],6440
same,cell count,[1]; [12],5790
C#C[C@]1(O)CC[C@H]2[C@@H]3CCC4=CC(=O)CCC4[C@H]3CC[C@@]21CC (some centres not stated),fold change,[1]; [9],0.961 (inactive)
same,fold change,[1]; [10],0.754
same,cell count,[1]; [11],6080
same,cell count,[1]; [12],6330
CCCCC[C@H](O)/C=C/[C@@H]1[C@@H](C/C=C\CCCC(=O)OCC(O)CO)[C@@H](O)C[C@H]1O (some centres not stated),fold change,[1]; [9],0.942 (inactive)
same,fold change,[1]; [10],1.39
same,cell count,[1]; [11],5810
same,cell count,[1]; [12],6170
CC#CCC(C)C(=O)/C=C/[C@@H]1[C@H]2C/C(=C/CCCC(=O)O)C[C@H]2C[C@H]1O (some centres not stated),fold change,[1]; [9],0.968 (inactive)
same,fold change,[1]; [10],3.57
same,cell count,[1]; [11],5500
same,cell count,[1]; [12],5680
CCCCC(C)(C)[C@H](O)/C=C/[C@H]1[C@H](O)CC(=O)[C@@H]1CCCCCCC(=O)O,fold change,[1]; [9],0.94 (inactive)
same,fold change,[1]; [10],1.17
same,cell count,[1]; [11],5660
same,cell count,[1]; [12],6020
O=P(O)(O)O[C@H]1[C@H](O)[C@@H](O)[C@H](OP(=O)(O)O)[C@@H](OP(=O)(O)O)[C@H]1O,fold change,[1]; [9],1 (inactive)
same,fold change,[1]; [10],0.768
same,cell count,[1]; [11],5340
same,cell count,[1]; [12],5330
CCCCCCCCCCC/C=C\C(C)(C)/C=C\CCCC(=O)O,period change,[2],-0.11 h (inactive)
same,survival,[3],88.8 (inactive)
same,inhibition,[4],0% (inactive)
same,fluorescence ratio (interference),[5],0.9 (inactive)
same,fold change,[1]; [9],0.986 (inactive) and 1.01 (inactive)
same,fold change,[1]; [10],1.15 and 1.25
same,cell count,[1]; [11],9810 and 5810
same,cell count,[1]; [12],9950 and 5750
same,fold fluorescence,[6],5.21 (inactive)
same,outcome,[7],inactive
same,z-score,[8],0.145 (inactive)

# From PubChem BioAssay
